The test system of this test is P. falciparum stage V gametocytes. The arrangement: BacTiter-Glo ATP luminescence viability of purified stage V gametocytes in 384-well plates, per cent inhibition versus DMSO. To be noted: 48 h, 5 µM, inhibitor.

Like-named read-outs stand apart in the source and are kept apart here. Screen size: about 13,000 compounds; about 3,200 (25%) showed an effect of 50% or more. This is one part of the list.

As usually defined, the % Inhibition is the drop in the measured response relative to a control, in per cent. `O=C(Nc1ccc(Cl)cn1)c1sc2ccccc2c1O` [TCMDC-124520]: the “% Inhibition” value is -11.35%.
`O=C(CCOc1ccccc1)NCC1CCCO1` (centres unmarked) [TCMDC-123513]: the “% Inhibition” value is 13.36%.
As for `O=C(Nc1cc(F)cc(F)c1)N1CCOC(CCN2CCC3(CCc4ccccc43)CC2)(c2ccc(Cl)c(Cl)c2)C1` (stereo not drawn) [TCMDC-135331], the “% Inhibition” value is reported as -8.718%.
For `FC(F)(F)c1ccc(NC(=S)NC2CCC(CN3CCC(c4c[nH]c5ccccc45)CC3)CC2)cc1` (centres unmarked) [TCMDC-140178], the “% Inhibition” value (% Inhibition) came out at 78.37%.
The same measure, in the same setting: as for `O=C(Nc1ccccc1Cl)NC1CCC(CN2CCC(c3c[nH]c4ccccc34)CC2)CC1` (centres unmarked) [TCMDC-140196], the figure is 17.3%.
In the case of `Cc1cc(C2CCN(CCCCNC(=O)c3ccc(NC(=O)c4ccc(Cl)cc4)cc3)CC2)c(C)cc1OCc1ccncc1` [TCMDC-138308], the “% Inhibition” value is recorded as 71.5%.
For `Nc1ccc(-c2nc3ccc(Cc4ccc5nc(-c6ccc(N)cc6)[nH]c5c4)cc3[nH]2)cc1` [TCMDC-123486], the “% Inhibition” value is on record as 52.65%.
Consider `FC(F)(F)c1ccc(NC(=S)NC2CCC(CN3CCC(c4c[nH]c5ccccc45)CC3)CC2)cc1` (centres unmarked) [TCMDC-140198], for which, for the setting “% Inhibition”, the “% Inhibition” value is listed as 109.8%.
The same measure, in the same setting: as for `O=C(Nc1ccccc1Cl)NC1CCC(CN2CCC(c3c[nH]c4ccccc34)CC2)CC1` (centres unmarked) [TCMDC-140176], the figure is -4.106%.
Regarding `Cc1cc(N[C@@H](Cc2ccccc2)C(=O)NCCc2ccccc2)nc(NCCc2cccs2)n1` [TCMDC-134874], the “% Inhibition” value was 14.35%.
Still for that read-out and setting: as for `O=C(/C=C/c1ccc(F)cc1)NC1CCC(CCN2CCCN(c3ccc(C(F)(F)F)cn3)CC2)CC1` (centres unmarked) [TCMDC-139724], the figure is -25.55%.
On the same count and under the same terms, the result for `C=CCn1c(SCC(=O)Nc2cc(C)ccc2OC)nc2sc(C)cc2c1=O` [TCMDC-123737] reads -0.9433%; that for `COc1cc(Cc2cnc(N)nc2N)ccc1Oc1ccc(N)cc1` [TCMDC-138639], -31.17%.
The same measure, in the same setting: as for `CC(C)(C)c1ccc(NC(=O)c2ccc(CN3CCCN(Cc4ccsc4)CC3)cc2)cc1` [TCMDC-136445], the figure is -5.74%.
For the compound `COc1cccc(-c2ccc(O)c(CNCCc3cccc(F)c3)c2)n1` [TCMDC-124645], the “% Inhibition” value turned out to be 3.898%.
Consider `O=C(/C=C/c1c(Cl)cccc1Cl)NC1CCC(CN2CCC(c3c[nH]c4ccccc34)CC2)CC1` (centres unmarked) [TCMDC-139856], for which the “% Inhibition” value (% Inhibition) is 7.287%.
Still for that read-out and setting: the result for `O=C(/C=C/c1c(Cl)cccc1Cl)NC1CCC(CN2CCC(c3c[nH]c4ccccc34)CC2)CC1` (centres unmarked) [TCMDC-139858] reads -12.84%.
As for `CC(CN(C)C)C(=O)Nc1ccc(-c2ccc(-c3nc4ccccc4[nH]3)s2)cc1` (stereo not drawn) [TCMDC-137100], the “% Inhibition” value was 21.36%.
As to `O=[N+]([O-])c1cccc(NC(=S)N2CCCN(Cc3ccc(Cl)cc3Cl)CC2)c1` [TCMDC-141017], the “% Inhibition” value is 68.72%.
Same read-out and setting: the result for `CCC(C)NS(=O)(=O)c1ccc2nc(Nc3ccc(C)c(Cl)c3)n(C(C)C(C)C)c2c1` (stereo not drawn) [TCMDC-134310] reads -65.92%; that for `C=C[C@H]1CN(CCCCCCC)CC[C@H]1CCN(C)c1ccnc2ccc(OC)cc12.O=C(O)C(=O)O` [TCMDC-139276], 8.689%; that for `CCOC(=O)[C@H](Cc1cc([N+](=O)[O-])c(Oc2ccc(OC)c(Cc3ccc(OC)c(C(C)C)c3)c2)c([N+](=O)[O-])c1)NC(=O)C(F)(F)F` [TCMDC-139398], 36.25%.
The same measure, in the same setting: as for `COc1ccc(OCC(O)CN(Cc2ccccc2OC)C(=O)Nc2ccc(Br)cc2)cc1` (stereo not drawn) [TCMDC-141494], the figure is 25.96%.
Consider `CC(C)(C)c1ccccc1SC1=C(O)CC2(CCNCC2)OC1=O` [TCMDC-140973], for which the “% Inhibition” value turned out to be 16.85%.
The same measure, in the same setting: the result for `O=C(NCCCN1CCOCC1)c1csc(Nc2ccc(Cl)c(Cl)c2)n1` [TCMDC-123719] reads -63.94%; that for `COc1cc(Nc2nccc(N3CCC(NC(=O)c4cc5ccccc5s4)C3)n2)cc(OC)c1OC` (centres unmarked) [TCMDC-133624], 0.1379%; that for `CC(C)NCC(=O)Nc1cccc(C(=O)Nc2cccc(C(F)(F)F)c2)c1` [TCMDC-124878], 70.58%.
Same read-out and setting: the result for `COCCN1CCN(Cc2ccc(-c3ccc(-c4nc5ccc(F)cc5[nH]4)cc3)cc2)CC1` [TCMDC-133022] reads -25.91%.
Still for that read-out and setting: the result for `COc1cc(O)c2c(=O)c(OC)c(-c3cccc(Cl)c3OC3O[C@H](CO)[C@@H](O)[C@H](O)[C@H]3O)oc2c1OC` (some centres unmarked) [TCMDC-131699] reads 3.846%; that for `CN1CC=C(c2c[nH]c3ccc(Oc4ccccc4)cc23)CC1` [TCMDC-138966], 12.83%; that for `CCOc1cc2ncnc(Nc3ccc(OCc4ccccc4OC)c(OC)c3)c2cc1OCC` [TCMDC-131912], -29.04%.
Regarding `CCC(C)NS(=O)(=O)c1ccc2nc(Nc3cccc(SC)c3)n(C(C)C(C)C)c2c1` (centres unmarked) [TCMDC-136237], the “% Inhibition” value is on record as -59.9%.
Same read-out and setting: as for `CCCCCCCCOc1c(OCC)cc(Cc2cnc(N)nc2N)cc1OCC` [TCMDC-137175], the figure is -7.172%.
On the same count and under the same terms, the result for `COc1cc(OC)c2c(C)cc(NCCCn3ccnc3)nc2c1` [TCMDC-125762] reads 61.26%; that for `CCCCCCOc1ccc(C(=O)N[C@H]2CCN(CCCCCNC(=O)/C=C/c3ccc(Cl)c(Cl)c3)C2)cc1` [TCMDC-139564], 40.4%; that for `O=C(Nc1cccc(Cl)c1Cl)N[C@H]1CCN(CCCCCNC(=O)C2CC2c2ccc(Cl)c(Cl)c2)C1` (stereo partly drawn) [TCMDC-136267], -46.93%.
The same measure, in the same setting: the result for `CC(Sc1n[nH]c(-c2cccs2)n1)C(=O)c1c[nH]c2ccccc12` (centres unmarked) [TCMDC-125010] reads 53.42%; that for `O=C(c1cncc(-c2ccccc2)c1)N(Cc1cncn1Cc1ccccc1F)CC1CC1` [TCMDC-132464], 14.15%; that for `CCOC(=O)c1ccc(-c2cnc(N)c(-c3nc4c(C)cccc4[nH]3)c2)cc1` [TCMDC-135560], 19.55%.
With `Cc1ccc(O)cc1Nc1ccnc2cc(-c3ccccc3)ccc12` [TCMDC-138295], the “% Inhibition” value is listed as -25.3%.
The same measure, in the same setting: the result for `O=C(O)C(F)(F)F.O=C1CCCN1CCCNCc1ccc(-c2cccc(-c3nc4ccccc4[nH]3)c2)cc1` [TCMDC-132549] reads -11.63%; that for `Cc1nc2ccccc2n1C1CC2CCC(C1)N2CCCC1(c2ccccc2)CCN(C(=O)OCc2ccccc2)CC1` (centres unmarked) [TCMDC-138708], 52.65%.
In the case of `Cc1cc(NC(=O)c2coc3cc(F)c(N4CC(C)N(C)C(C)C4)cc23)ccc1-n1ccnc1` (centres unmarked) [TCMDC-141394], the “% Inhibition” value amounted to 18.23%.
The same measure, in the same setting: the result for `Cc1cc(C=C(P(=O)(OC(C)C)OC(C)C)P(=O)(OC(C)C)OC(C)C)c2ccccc2c1O` [TCMDC-138940] reads 80.96%.
As for `CCOC(=O)c1ccc(N(CCCN(CCCN(c2ccc(C(=O)OCC)cc2)S(=O)(=O)c2ccc(C)cc2)CCc2ccc(O)cc2)S(=O)(=O)c2ccc(C)cc2)cc1` [TCMDC-137351], the “% Inhibition” value is reported as 57.74%.
On the same count and under the same terms, the result for `CN=C(NC)c1cccc(NC(=O)C=Cc2ccc(C=CC(=O)Nc3cccc(C(=NC)NC)c3)cc2)c1` [TCMDC-137213] reads 18.83%.
The same measure, in the same setting: as for `COc1ccc(Nc2ncc(C#N)c(Nc3ccccc3C(N)=O)n2)cc1N1CCN(C)CC1` [TCMDC-134117], the figure is -97.62%; as for `Oc1ccc(CCNc2nc(NCCCOc3ccccc3-c3ccc(C(F)(F)F)cc3)nc(N3CCNCC3)n2)cc1` [TCMDC-134139], 56.06%; as for `O=C(/C=C/c1ccc(Cl)c(Cl)c1)N1CCN(C(=O)Nc2ccc(F)c(Cl)c2)CC1` [TCMDC-135942], -48.62%.
Still for that read-out and setting: as for `Cc1c(C(C)(C)C)ccc2nc(N)nc(N)c12` [TCMDC-137831], the figure is -39.39%.
Take `COc1ccc(CNCCCCCCNCCc2ccc(Cl)cc2)cc1OC` [TCMDC-131282]: the “% Inhibition” value is listed as 88.88%.
Same read-out and setting: the result for `Fc1cccc(Cn2ncc3cc(Nc4ncnc5sc(C#Cc6ncc[nH]6)cc45)ccc32)c1` [TCMDC-135428] reads -11.76%; that for `Nc1nc(Nc2cccc(Cl)c2)ncc1C(=O)NCc1ccncc1` [TCMDC-135688], 0.6434%.
On to `COc1ccccc1-c1ccc(C(=O)NCC2CCCN(Cc3cccc(C(F)(F)F)c3)C2)s1` (centres unmarked) [TCMDC-134360], for which the “% Inhibition” value was 55.62%.
On the same count and under the same terms, the result for `CN1CCCC(CN2CCN(Cc3ccc(-c4cccc(-c5nc6ccc(F)cc6[nH]5)c4)cc3)CC2)C1` (stereo not drawn) [TCMDC-133883] reads 67.8%; that for `COc1cccc(CN(C(=O)Nc2ccccc2F)[C@H]2C[C@H]3C(=O)Nc4cc(F)ccc4C(=O)N3C2)c1` [TCMDC-134304], 17.59%.
In the case of `O=C(C=Cc1cccc(Cl)c1Cl)NC1CCC(CN2CCC(c3c[nH]c4ccccc34)CC2)CC1` (centres unmarked) [TCMDC-139910], where the note is “% Inhibition”, the “% Inhibition” value worked out at 41.2%.
Turning to `CCc1cn(C)c2c(N3CCCC3=O)cc(C(=O)N[C@@H](Cc3ccccc3)[C@H](O)CNC3CCCCC3)cc12` [TCMDC-135198], the “% Inhibition” value came out at 56.93%.
`O=C(Nc1cc(C(F)(F)F)cc(C(F)(F)F)c1)NC1CCC(CN2CCC(c3c[nH]c4ccccc34)CC2)CC1` (centres unmarked) [TCMDC-140199]: the “% Inhibition” value (% Inhibition) is listed as -51.42%.
Still for that read-out and setting: as for `O=C(Nc1ccccc1OC(F)(F)F)NC1CCC(CN2CCC(c3c[nH]c4ccccc34)CC2)CC1` (centres unmarked) [TCMDC-140203], the figure is -4.21%.
The same measure, in the same setting: the result for `O=C(Nc1cc(C(F)(F)F)cc(C(F)(F)F)c1)NC1CCC(CN2CCC(c3c[nH]c4ccccc34)CC2)CC1` (centres unmarked) [TCMDC-140180] reads 75.46%; that for `O=C(Nc1ccccc1OC(F)(F)F)NC1CCC(CN2CCC(c3c[nH]c4ccccc34)CC2)CC1` (centres unmarked) [TCMDC-140185], -31.33%.
As for `Cc1ccccc1C1CCN(c2ccc(C(=O)Nc3ccccc3)cn2)CC1` [TCMDC-134584], the “% Inhibition” value was 3.597%.
On the same count and under the same terms, the result for `COc1cc(CCOc2c(C)nc(N)nc2N)cc(OC)c1OC` [TCMDC-131360] reads -25.98%.
Still for that read-out and setting: as for `Cc1cccc(CN2CCC(CNC(=O)c3cc4c(-c5ccccc5F)nn(C)c4s3)CC2)c1` [TCMDC-124566], the figure is 59.21%; as for `Cc1ccc2c(O)c([N+](=O)[O-])c(=O)[nH]c2c1` [TCMDC-131383], 0.04547%; as for `CC(C)(C)c1ccc(Cc2cccc3nc(N)nc(N)c23)cc1` [TCMDC-137821], -51.22%.
The same measure, in the same setting: the result for `O=S(=O)(Nc1cccc(CCN2CCC(N3CCCCC3)CC2)c1)c1ccc(Cl)cc1` [TCMDC-134065] reads 22.65%.
For `Cc1c(C(=O)C2CC2CN2CCC(N3CCCC3)CC2)sc2ccccc12` (centres unmarked) [TCMDC-132577], the “% Inhibition” value is 31.52%.
Same read-out and setting: as for `Cn1cc(CCNc2ccnc(NCCc3coc4ccccc34)n2)c2ccccc21` [TCMDC-135121], the figure is 46.44%.
Same read-out and setting: as for `O=C(N[C@H]1CCN(Cc2ccc(OC3CCN(Cc4ccccc4)CC3)c(Cl)c2)C1)c1ccc(Cl)c(Cl)c1` [TCMDC-140277], the figure is 30.17%.

These data come from paper PMC4552634, “A New Set of Chemical Starting Points with Plasmodium falciparum Transmission-Blocking Potential for Antimalarial Drug Discovery” (PLoS ONE, 2015).
